Molecules are shown by their SMILES. Hit rate of the full screen: of about 340,000 compounds, about 2,100 (0.62%) were called active. A selection follows. Entries with a potency or affinity are not part of this list. A number with no mark means an inactive call.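 The calls were made as follows: active = first-screen hits whose inhibition reached a set limit at any dose in the follow-up dose series; inconclusive = inhibition above the set first-screen limit but never retested; inactive = the rest.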

The target of this experiment is Rac GTPase-activating protein 1 (Homo sapiens) (UniProt Q9H0H5). Nature of the experiment: blockers of MgcRacGAP-driven Rac1 GTP hydrolysis – biochemical, ADP Hunter fluorescence, primary and confirmatory, confirmation (AID 624330).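 Also: fluorescence reports GDP produced by GAP-driven GTP hydrolysis.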 The conditions noted are these: MgcRacGAP-stimulated Rac1 GTP hydrolysis, at 30 µM, active compounds read high, GST-tagged Rac1 F28L mutant substrate.
Rac GTPase-activating protein 1 (Homo sapiens), sequence (Q9H0H5 whole entry, looked up): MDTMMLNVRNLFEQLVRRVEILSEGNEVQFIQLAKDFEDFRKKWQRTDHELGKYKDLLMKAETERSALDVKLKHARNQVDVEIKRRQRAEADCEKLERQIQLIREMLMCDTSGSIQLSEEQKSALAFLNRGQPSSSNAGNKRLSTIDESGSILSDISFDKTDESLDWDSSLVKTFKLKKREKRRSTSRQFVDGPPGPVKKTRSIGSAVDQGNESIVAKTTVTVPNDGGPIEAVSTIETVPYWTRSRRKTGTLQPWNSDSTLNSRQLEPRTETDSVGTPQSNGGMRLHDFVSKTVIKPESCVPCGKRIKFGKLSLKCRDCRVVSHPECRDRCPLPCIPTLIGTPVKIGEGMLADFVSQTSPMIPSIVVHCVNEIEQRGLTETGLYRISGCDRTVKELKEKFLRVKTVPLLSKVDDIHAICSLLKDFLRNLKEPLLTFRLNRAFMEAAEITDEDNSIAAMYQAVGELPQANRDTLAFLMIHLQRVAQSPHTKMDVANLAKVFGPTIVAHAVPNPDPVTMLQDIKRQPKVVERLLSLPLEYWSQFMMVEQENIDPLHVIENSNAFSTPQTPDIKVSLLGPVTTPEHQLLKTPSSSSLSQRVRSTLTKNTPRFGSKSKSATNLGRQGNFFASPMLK
`CC(O)Cn1c(N2CCCC2)nc2c1c(=O)[nH]c(=O)n2C` (stereo not drawn): the inhibition (as a rule, the drop in the measured response relative to a control, in per cent) was 4.91%.

Turning to `O=[N+]([O-])c1ccc2nc(C3CCCCC3)[nH]c2c1`, the inhibition is 6.17%.

With `Cc1nc2ccc(-c3nc4ccccc4[nH]3)cc2[nH]1`, the inhibition is 22.2%.

`O=[N+]([O-])c1ccc2nc(-c3ccc(Cl)cc3)[nH]c2c1`: the inhibition is 9.26%.

On to `Cc1nc2ccc(-c3nc4cc(N)ccc4o3)cc2[nH]1`, for which the inhibition was 4.01%.

Regarding `c1cncc(-c2nc3ccccc3[nH]2)c1`, the inhibition is 3.11%.

For the molecule `Cc1ccc2nc(C3CCCCC3)[nH]c2c1`, the inhibition was 9.42%.

On to `Clc1ccc(-c2nc3ccncc3[nH]2)cc1`, for which the inhibition was -13.9%.

As to `c1cncc(-c2nc3cc4ccccc4cc3[nH]2)c1`, the inhibition was 21.6%.

Take `C=CCNC(=S)NNC(=O)c1ccc2c(c1)OCO2`: the inhibition was 4.79%.

As for `CC(NC(=O)C(=O)N1CCOCC1)C(c1cccs1)N1CCN(c2ccccc2)CC1` (stereo not drawn), the inhibition is 11%.

On to `CC1CCCN(C(=O)C2CCN(S(=O)(=O)c3ccc4c(c3)CC(C)N4C(=O)C3CC3)CC2)C1` (stereo not drawn), for which the inhibition was -0.15%.

Regarding `COc1ccc(CNC(=O)C(NS(=O)(=O)c2ccc3c(c2)CCCN3C(C)=O)C(C)C)cc1` (stereo not drawn), the inhibition is 6.24%.

As for `COc1cccc(CNC(=O)CCS(=O)(=O)c2ccc3c(c2)NC(=O)CS3)c1`, the inhibition is 6.72%.

As for `O=C1c2ccccc2NC(c2ccccn2)N1c1ccccc1F` (stereo not drawn), the inhibition was 6.7%.

Take `O=C(NC1CCCCC1)c1cc(S(=O)(=O)N2CCCC2)ccc1Cl`: the inhibition is 9.3%.

With `CCOC(=O)COc1nc(OC)nc(N2CCOCC2)n1`, the inhibition was 13%.

On to `Nc1ccc2nc(C(F)(F)F)[nH]c2c1`, for which the inhibition is 7.12%.

For `Nc1ccc(-c2nc3ccccc3[nH]2)cc1`, the inhibition was 8.27%.

As to `Nc1cccc(-c2nc3ccccc3[nH]2)c1`, the inhibition was 8.22%.

As for `Nc1ccc2nc(-c3cccc(-c4nc5ccc(N)cc5[nH]4)c3)[nH]c2c1`, the inhibition is 25.9%.

For `O=C(OCC(=O)N1CCN(C(=O)c2ccco2)CC1)c1sc2cc(F)ccc2c1Cl`, the inhibition is 3.78%.

As to `COC(=O)c1ccc(C(=O)OC)c(NC(=O)CN(C)Cc2cccc(Cl)c2Cl)c1`, the inhibition was 5.99%.

For `Cc1nc2cc3nc(C)sc3cc2s1`, the inhibition was 10.8%.

On to `O=C(Cc1ccc(Cl)cc1)N/N=C/c1cccc(O)c1`, for which the inhibition is -4.31%.

Turning to `O=C(CCc1ccc(O)cc1)NN=Cc1ccc2c(c1)OCO2`, the inhibition was 28.7%.

In the case of `COc1ccc(CCC(=O)N/N=C/c2ccc3c(c2)OCO3)cc1`, the inhibition is 4.06%.

As for `O=C(Cc1ccc(Cl)cc1)N/N=C/c1ccccc1`, the inhibition was 3.03%.

In the case of `O=C(CCC(=O)OCc1ccc([N+](=O)[O-])cc1)Nc1ccc(F)cc1`, the inhibition is 4.88%.

As to `O=C(CC(c1ccccc1)c1ccccc1O)NCCN1CCOCC1` (stereo not drawn), the inhibition was -6.2%.

Turning to `Nc1ccccc1-n1c(=O)n(Cc2ccccc2F)c(=O)c2[nH]cnc21`, the inhibition is 3.12%.

On to `C=CCn1c(SCc2cc(=O)n3cc(C)ccc3n2)nnc1-c1cccc(C)c1`, for which the inhibition is 8.24%.

Consider `CSCC[C@H](NC(=O)OC(C)(C)C)C(=O)N1CCC(C(=O)NCC(=O)Nc2ccc(C)cc2)CC1`, for which the inhibition is -4.04%.

As for `COCCNC(=O)c1ccc(-c2csc(C)n2)cc1`, the inhibition was 3.59%.

On to `C[C@@H]1CN([C@H](C)CO)C(=O)c2cc(Br)cnc2O[C@@H]1CN(C)C(=O)C1CCOCC1`, for which the inhibition was 8.56%.

Take `CNc1nnc(-c2ccncc2)s1`: the inhibition is 6.68%.

`CNc1nnc(-c2cccc(N(C)C)c2)s1`: the inhibition was 4.36%.

With `Cc1cc(OCC(=O)NCC2CCC(C(=O)O)CC2)c2c(C)c(Cc3ccccc3)c(=O)oc2c1` (stereo not drawn), the inhibition is 1.13%.

With `CCCc1cc(=O)[nH]c(SCC(=O)NC)n1`, the inhibition is 2.55%.

With `CCCCNC(=O)c1ccc(CS(=O)(=O)c2ccc(OC)cc2)o1`, the inhibition is -10.9%.

In the case of `CCOc1ccc(S(=O)(=O)Nc2ccc(C(=O)NCC(c3ccc(OC)cc3)N3CCOCC3)cc2)cc1` (stereo not drawn), the inhibition is 5.24%.

`COc1ccc(CN2CCC(=O)N(CCO)CC2)cc1OC`: the inhibition was 7.88%.

With `O=C(c1ccco1)N1CCN(Cc2cn[nH]c2-c2ccc(F)cc2F)CC1`, the inhibition is -5.62%.

Consider `Cn1c(=O)[nH]c(Nc2ccccc2)c([N+](=O)[O-])c1=O`, for which the inhibition was 5.65%.

On to `Cn1c(=O)[nH]c(Nc2ccc(F)cc2)c([N+](=O)[O-])c1=O`, for which the inhibition is 8.12%.

As for `Cc1ccc(C(=O)NCCCNC(=O)c2ccco2)cc1`, the inhibition is 4.3%.

On to `CN(CC(=O)Nc1c(Cl)cccc1Cl)C(=O)C1CCN(C(=O)Nc2ccccc2)CC1`, for which the inhibition is -1.59%.

Regarding `COc1ccccc1CCC(=O)OCC(=O)Nc1ccc(C(N)=O)cc1`, the inhibition is -2.01%.

With `Cc1ccc(S(=O)(=O)N2CCCCC2)cc1NC(=O)CSc1nc(N)cc(=O)[nH]1`, the inhibition was 4.78%.

On to `Cc1c(-c2ccccc2)sc(Br)c1C(=O)N1CCOCC1`, for which the inhibition was 2.64%.

With `COC(=O)c1c(N)sc(C(=O)N2CCOCC2)c1C`, the inhibition is 8.37%.

Regarding `Cc1ccc(N(C(C)C(=O)O)S(=O)(=O)c2cccnc2)cc1` (stereo not drawn), the inhibition was 4.39%.

As for `COc1ccc(/C=C2\C(=O)ON=C2c2ccccc2)cc1`, the inhibition is 24.6%.

For `COc1cc([N+](=O)[O-])ccc1-c1ccc(/C=C2\C(=O)ON=C2c2ccccc2)o1`, the inhibition was 25%.

For `O=C1ON=C(c2ccccc2)/C1=C/c1ccc(-c2ccccc2[N+](=O)[O-])o1`, the inhibition is 7.69%.

Turning to `O=C1ON=C(c2ccccc2)/C1=C\c1ccco1`, the inhibition was 19.1%.

As to `CN(C)/C=C1\C(=O)ON=C1c1ccccc1`, the inhibition is 11.7%.

With `Cc1ccc(C2=NOC(=O)/C2=C\c2ccccc2)cc1`, the inhibition was 8.59%.

In the case of `O=C1ON=C(c2ccccc2)/C1=C/c1cccnc1`, the inhibition is 3.82%.

For `Cc1ccc(C2=NOC(=O)/C2=C\C=C\c2ccccc2)cc1`, the inhibition was 6.67%.

In the case of `Cc1ccc(CNS(=O)(=O)NCc2ccc(Cl)cc2)cc1`, the inhibition is 0.28%.

In the case of `COc1ccc(N2CCN(C(=O)COC(=O)CCS(=O)(=O)c3ccc(C)cc3)CC2)cc1`, the inhibition was 20.8%.

Turning to `O=S(=O)(c1ccc2ccccc2c1)N1CCNCC1`, the inhibition is 11.3%.

Turning to `COc1ccc(CNC(=O)CN(C(=O)CCC(=O)Nc2ccccn2)c2cccc(C)c2C)cc1`, the inhibition was 6.1%.

Take `CCc1nnc(NC(=O)CSc2nnc3ncccn23)s1`: the inhibition was 4.86%.

For `CC(=O)Nc1cccc(NC(=O)CSc2n[nH]c(-c3ccccc3)n2)c1`, the inhibition was 2.62%.

As for `O=[N+]([O-])c1ccccc1S(=O)(=O)N1CCCc2ccccc21`, the inhibition was -4.93%.

Turning to `O=c1c(O)c(-c2cc(O)c(O)c(O)c2)oc2cc(O)cc(O)c12`, the inhibition was -51.5%.

On to `COc1ccc(-c2coc3cc(O)ccc3c2=O)cc1`, for which the inhibition was -1.73%.

As to `O=c1c(O)c(-c2ccc(O)c(O)c2)oc2cc(O)cc(O)c12`, the inhibition is 24.2%.

With `O=c1c(-c2ccc(F)cc2)coc2cc(O)ccc12`, the inhibition was 2.56%.

In the case of `O=c1cc(O)c2ccc(O)cc2o1`, the inhibition is 11.2%.

Turning to `COc1c(-c2ccc(O)cc2)oc2cc(O)cc(O)c2c1=O`, the inhibition is 8.09%.

Regarding `O=c1c(O)c(-c2ccccc2)oc2cc(O)cc(O)c12`, the inhibition is 9.81%.

Take `COc1ccc(-c2oc3cc(O)c(OC)c(O)c3c(=O)c2OC)cc1O`: the inhibition was 26.4%.

Regarding `CC1(C)CC(=O)C(N=Nc2ccc3ncsc3c2)=C(O)C1`, the inhibition is 9.23%.

In the case of `Cc1cc(C)c(/C([O-])=C(/C(=S)Nc2ccc(SC(F)F)cc2)[n+]2ccccc2)cc1C`, the inhibition is -14.3%.

Take `Cc1cc(C(=O)N2CCCC(N3CCN(c4cccc(Cl)c4)CC3)C2)n(C)n1` (stereo not drawn): the inhibition was 9.25%.

Regarding `O=C(COc1ccccc1)N[C@@H]1c2ccccc2CC[C@@H]1OCc1ccccc1`, the inhibition was 3.68%.

As for `CCN(C(=S)NC(=O)c1ccco1)c1cccc2ccccc12`, the inhibition was 15.5%.

As to `N/C(Cc1ccc(Cl)cc1Cl)=N\OC(=O)Cc1cccs1`, the inhibition was 6.38%.

Turning to `O=C(COc1ccc(-c2nnco2)cc1)NC1CCS(=O)(=O)C1` (stereo not drawn), the inhibition is 2.22%.

In the case of `Cn1c(SCC(=O)N2CCc3ccccc3C2)nnc1-c1cccs1`, the inhibition was -0.2%.

In the case of `COc1ccc(/C=C2\CCc3ccccc3C2=O)cc1O`, the inhibition was 12.2%.

For `COc1cc(/C=C2\CCc3ccccc3C2=O)cc(OC)c1OC`, the inhibition was 4.54%.

With `COc1cccc(/C=C2\CCc3ccccc3C2=O)c1`, the inhibition was 7.06%.

Regarding `COc1cc(C=C2C(=O)c3ccccc3C2=O)ccc1O`, the inhibition is 15.4%.

`COc1cc(/C=C2/CCc3ccccc3C2=O)cc(OC)c1OC`: the inhibition was 4.12%.

Take `COc1cc(C=C2C(=O)c3ccccc3C2=O)cc(OC)c1`: the inhibition is 5.79%.

As to `Cc1nc(NCC(c2ccccc2)N(C)C)c2c(C)c(C)sc2n1` (stereo not drawn), the inhibition was 7.93%.

As for `C=CCNC(=O)CN1CCN(Cc2ccc3c(c2)OCO3)CC1`, the inhibition is 6.33%.

On to `O=C(NNc1ccccc1[N+](=O)[O-])NC1CCCCC1`, for which the inhibition is 2.65%.

For the molecule `Cc1ccc(NC(=O)CCn2c(=O)c3cccn3c3ccccc32)cc1C`, the inhibition is 7.75%.

Turning to `CN(CC(=O)Nc1ccccc1N1CCCC1)S(=O)(=O)c1ccc(F)cc1`, the inhibition is 3.64%.

As for `CCOC(=O)NNC(=O)c1[nH]c2ccc(Br)cc2c1-c1ccccc1`, the inhibition was 9.63%.

In the case of `O=C(O)c1cccc(Nc2nc(C(F)(F)F)nc3ccccc23)c1`, the inhibition was 2.84%.

As to `OCCN(CCO)c1cc2c3ccccc3ccc2c2ccccc12`, the inhibition is 16%.

For the molecule `OCCN(CCO)c1ccc(C(c2ccccc2Cl)c2ccc(N(CCO)CCO)cc2Cl)c(Cl)c1`, the inhibition is 4.93%.

Source of the values: PubChem BioAssay AID624330 (Southern Research Specialized Biocontainment Screening …, 2012).
